Measurements from PubChem BioAssay.
Calls of active or inactive are those of the source.

Tests used:
Albumin (Bos taurus) = Albumin (Bos taurus) (UniProt P02769); experiment: bovine serum albumin binders on microarray, profiling panel, artefact control for SMM control protein annotation, biochemical, small-molecule microarray, Alexa647 label, 635/667 nm fluorescence (AID 1118); conditions: BSA-A647 binding, fluorescence 635 nm, higher = more signal;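 also: score merges 667 nm emission intensity and signal-to-noise per printed compound spot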
[1] = small-molecule microarray binders of probe aXIP, primary screen, biochemical, NeuroSMM set, 635/667 nm fluorescence (AID 1119); conditions: higher = more signal, called active from +8 up or from −8 down;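 also: probe is the protein aXip251-270 applied at 1 µg/mL to compound-printed slides; binding of probe to printed compounds measured as 667 nm fluorescence plus signal to noise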
[2] = small-molecule binders of probe aNOTCH3, primary screen, biochemical, small-molecule microarray, 635/667 nm fluorescence (AID 1120); conditions: higher = more signal;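 also: probe is a biotin-tagged antibody raised against NOTCH3 rather than NOTCH3 protein; score merges spot fluorescence near 667 nm with spot signal to noise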
[3] = small-molecule binders of probe aNOTCH2, primary screen, biochemical, small-molecule microarray, 635/667 nm fluorescence (AID 1121); conditions: higher = more signal;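 also: score merges feature fluorescence read at 667 nm with its signal to noise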
[4] = biological target: Carbonic anhydrase 2 (Homo sapiens) (UniProt P00918); experiment: CAII small-molecule binders, profiling panel, biochemical, small-molecule microarray, Alexa647-labelled CAII (AID 1122); conditions: CAII-A647 binding fluorescence, higher = more signal
[5] = COS7 lysate on small-molecule microarray, probe aHis, 635 nm (AID 1123); conditions: COS7 cell lysate, fluorescence, higher = more signal;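 also: z-score combines 667nm fluorescence intensity with signal-to-noise per printed compound spot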
[6] = compound binding in COS7 lysate, probe aLAP1, primary screen, cell lysate, small-molecule microarray (AID 1124); conditions: probe aLAP1, fluorescence, higher = more signal;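 also: lysate comes from COS7 cells expressing LAP1 and is applied at 0.3 µg/mL; score merges spot fluorescence near 667 nm with signal-to-noise over triplicate slides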
Sam68 (KHDRBS1) = experiment: Sam68 small-molecule binders, primary screen, biochemical, small-molecule microarray, 635 nm fluorescence (AID 1125); conditions: small-molecule microarray binding, higher = more signal;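 also: score merges 667 nm channel intensity with signal to noise over triplicate slides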
[7] = test system: Chordin-like protein 2 (CHRDL2); experiment: CHRDL2 small-molecule binders, primary screen, biochemical, small-molecule microarray, 635 nm fluorescence (AID 1126); conditions: small-molecule microarray binding, fluorescence 635 nm; higher = more signal;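 also: printed compound slides probed with Chrdl2 protein at 4 µg/mL for 1 h at 4 C; score merges 667 nm emission intensity with signal to noise over three replicate slides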
[8] = biological target: Concanavalin-A (Canavalia ensiformis) (UniProt P02866); experiment: ConA small-molecule binders, primary screen, artefact control for SMM control protein annotation, biochemical, small-molecule microarray, Alexa647 label, 635 nm (AID 1127); conditions: ConA-A647 binding fluorescence, higher = more signal;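 also: z combines 667 nm emission intensity with signal-to-noise across three replicate slides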
[9] = anti-His antibody binders, primary screen, artefact control for SMM control protein annotation, biochemical, small-molecule microarray, 635 nm fluorescence (AID 1128); conditions: anti-His Alexa647 antibody binding, higher = more signal;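 also: score merges feature fluorescence with signal-to-noise for each printed compound spot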
[10] = test system: Human papillomavirus type 1a E7 protein (residues 1-88); experiment: HPV1a E7 small-molecule binders, primary screen, biochemical, small-molecule microarray, residues 1-88, 635 nm (AID 1129); conditions: small-molecule microarray binding, fluorescence 635 nm; higher = more signal
[11] = biological target: Focal adhesion kinase 1 (Homo sapiens) (UniProt Q05397); experiment: small-molecule microarray binders of FAK, primary screen, biochemical, 635/667 nm fluorescence, BSA, DTT (AID 1130); conditions: PTK2 binding, 635 nm fluorescence, higher = more signal;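 also: composite of spot emission at 667 nm and signal to noise over triplicate slides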
[12] = test system: Fibrinogen (Alexa647-labelled); experiment: fibrinogen binders on compound microarrays, profiling panel, artefact control for SMM control-protein annotation, biochemical, small-molecule microarray, 635/667 nm fluorescence (AID 1131); conditions: fibrinogen-A647 binding fluorescence, higher = more signal;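 also: z-score merges 667 nm fluorescence with per-spot signal-to-noise over triplicate slides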
[13] = biological target: Follistatin (Homo sapiens) (UniProt P19883); experiment: follistatin binders on small-molecule microarrays, primary screen, biochemical, small-molecule microarray, 635/667 nm fluorescence (AID 1132); conditions: FST binding, 635 nm fluorescence, higher = more signal
[14] = biological target: Fibroblast growth factor 2 (Homo sapiens) (UniProt P09038); experiment: FGF2 binders on small-molecule microarrays, primary screen, biochemical, small-molecule microarray, 635/667 nm fluorescence (AID 1133); conditions: small-molecule microarray binding, FGF2, fluorescence 635/667; higher = more signal
[15] = mitochondrial membrane potential change in A549 cells, profiling panel, cell-based, JC-1 fluorescence, basal, 24 h, 100 nL (AID 1138); conditions: higher = more signal;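 also: A549 lung adenocarcinoma cells under basal conditions with no added stimulus; test concentration not given here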
Lefty1 = Lefty1 binders on small-molecule microarrays, primary screen, biochemical, small-molecule microarray, 635/667 nm fluorescence (AID 1139); conditions: small-molecule microarray binding, fluorescence 635/667; higher = more signal
[16] = test system: wheat germ agglutinin (Triticum aestivum), Alexa647-labelled; experiment: wheat germ agglutinin binders on compound microarrays, profiling panel, artefact control for SMM control-protein annotation, biochemical, small-molecule microarray, 635/667 nm fluorescence (AID 1140); conditions: WGA-A647 binding, 635 nm fluorescence, higher = more signal;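 also: score merges 667 nm feature emission with signal to noise over triplicate slides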
[17] = biological target: Luciferin 4-monooxygenase (Photinus pyralis) (UniProt P08659); experiment: firefly luciferase enzyme inhibitors, primary screen, biochemical, luminescence, purified enzyme, 2006 set (AID 1141); conditions: SteadyGlo luminescence, 30 min, higher = more signal, called active from +8 up or from −8 down;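 also: cell-free assay with purified firefly luciferase at 100 ng per well in PBS; test concentration not given here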
Luciferin 4-monooxygenase (Photinus pyralis), sequence (P08659 whole entry, looked up): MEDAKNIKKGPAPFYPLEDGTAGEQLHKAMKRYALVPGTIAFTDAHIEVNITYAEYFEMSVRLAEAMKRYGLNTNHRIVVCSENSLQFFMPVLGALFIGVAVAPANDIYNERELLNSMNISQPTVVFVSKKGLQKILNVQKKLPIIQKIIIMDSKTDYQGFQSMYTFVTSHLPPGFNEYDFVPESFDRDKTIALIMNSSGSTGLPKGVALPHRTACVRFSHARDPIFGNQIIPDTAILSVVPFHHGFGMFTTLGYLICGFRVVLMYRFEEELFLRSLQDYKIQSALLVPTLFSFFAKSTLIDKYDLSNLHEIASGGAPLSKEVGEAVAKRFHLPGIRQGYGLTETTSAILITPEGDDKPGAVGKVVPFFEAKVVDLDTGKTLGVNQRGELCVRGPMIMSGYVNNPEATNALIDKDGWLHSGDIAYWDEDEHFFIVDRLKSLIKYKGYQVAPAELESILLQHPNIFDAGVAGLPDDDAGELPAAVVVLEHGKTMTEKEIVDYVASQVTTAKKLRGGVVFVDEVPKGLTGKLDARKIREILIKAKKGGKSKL

Fibroblast growth factor 2 (Homo sapiens), sequence (P09038 whole entry, looked up): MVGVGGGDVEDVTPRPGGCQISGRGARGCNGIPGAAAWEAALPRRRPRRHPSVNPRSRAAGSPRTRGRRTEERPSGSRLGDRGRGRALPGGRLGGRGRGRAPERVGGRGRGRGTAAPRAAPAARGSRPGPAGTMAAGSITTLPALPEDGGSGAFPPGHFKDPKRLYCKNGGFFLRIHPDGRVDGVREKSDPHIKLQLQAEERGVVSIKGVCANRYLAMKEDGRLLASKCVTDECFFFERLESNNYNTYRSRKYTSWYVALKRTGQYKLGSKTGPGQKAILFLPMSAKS
Focal adhesion kinase 1 (Homo sapiens), sequence (Q05397 whole entry, looked up): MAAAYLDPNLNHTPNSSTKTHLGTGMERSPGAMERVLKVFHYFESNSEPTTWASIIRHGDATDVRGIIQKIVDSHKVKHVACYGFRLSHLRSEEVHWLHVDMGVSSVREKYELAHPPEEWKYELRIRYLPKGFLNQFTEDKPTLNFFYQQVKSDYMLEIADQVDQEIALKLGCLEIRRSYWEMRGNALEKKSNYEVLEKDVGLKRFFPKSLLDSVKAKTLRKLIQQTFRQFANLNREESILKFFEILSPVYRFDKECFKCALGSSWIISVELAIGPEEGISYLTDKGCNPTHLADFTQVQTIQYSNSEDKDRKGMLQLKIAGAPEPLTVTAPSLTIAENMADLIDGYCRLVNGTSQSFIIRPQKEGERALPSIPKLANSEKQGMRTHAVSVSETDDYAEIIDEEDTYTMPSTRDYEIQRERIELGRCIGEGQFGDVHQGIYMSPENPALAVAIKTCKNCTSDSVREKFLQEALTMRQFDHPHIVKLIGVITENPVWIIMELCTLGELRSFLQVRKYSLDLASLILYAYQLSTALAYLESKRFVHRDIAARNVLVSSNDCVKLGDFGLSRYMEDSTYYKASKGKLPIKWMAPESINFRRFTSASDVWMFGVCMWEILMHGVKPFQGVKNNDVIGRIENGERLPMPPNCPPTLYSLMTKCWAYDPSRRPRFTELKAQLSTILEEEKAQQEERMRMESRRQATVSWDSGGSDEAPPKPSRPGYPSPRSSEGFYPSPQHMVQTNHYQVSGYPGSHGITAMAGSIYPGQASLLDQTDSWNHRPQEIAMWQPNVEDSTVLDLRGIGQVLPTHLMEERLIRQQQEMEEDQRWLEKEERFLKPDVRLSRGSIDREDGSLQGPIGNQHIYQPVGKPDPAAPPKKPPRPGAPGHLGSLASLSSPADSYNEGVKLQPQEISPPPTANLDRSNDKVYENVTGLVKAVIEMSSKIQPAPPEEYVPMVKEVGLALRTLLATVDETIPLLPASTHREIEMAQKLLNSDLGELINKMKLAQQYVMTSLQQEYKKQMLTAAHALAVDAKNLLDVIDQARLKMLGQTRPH
Follistatin (Homo sapiens), sequence (P19883 whole entry, looked up): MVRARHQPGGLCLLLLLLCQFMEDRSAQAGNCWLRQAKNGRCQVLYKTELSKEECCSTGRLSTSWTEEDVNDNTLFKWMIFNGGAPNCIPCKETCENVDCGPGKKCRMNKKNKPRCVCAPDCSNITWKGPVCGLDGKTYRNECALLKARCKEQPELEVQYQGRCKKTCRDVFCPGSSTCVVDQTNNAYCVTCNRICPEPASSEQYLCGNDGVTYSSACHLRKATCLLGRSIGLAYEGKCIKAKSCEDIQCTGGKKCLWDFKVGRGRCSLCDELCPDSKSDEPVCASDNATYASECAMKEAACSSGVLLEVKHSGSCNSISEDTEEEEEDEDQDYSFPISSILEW
Albumin (Bos taurus), sequence (P02769 whole entry, looked up): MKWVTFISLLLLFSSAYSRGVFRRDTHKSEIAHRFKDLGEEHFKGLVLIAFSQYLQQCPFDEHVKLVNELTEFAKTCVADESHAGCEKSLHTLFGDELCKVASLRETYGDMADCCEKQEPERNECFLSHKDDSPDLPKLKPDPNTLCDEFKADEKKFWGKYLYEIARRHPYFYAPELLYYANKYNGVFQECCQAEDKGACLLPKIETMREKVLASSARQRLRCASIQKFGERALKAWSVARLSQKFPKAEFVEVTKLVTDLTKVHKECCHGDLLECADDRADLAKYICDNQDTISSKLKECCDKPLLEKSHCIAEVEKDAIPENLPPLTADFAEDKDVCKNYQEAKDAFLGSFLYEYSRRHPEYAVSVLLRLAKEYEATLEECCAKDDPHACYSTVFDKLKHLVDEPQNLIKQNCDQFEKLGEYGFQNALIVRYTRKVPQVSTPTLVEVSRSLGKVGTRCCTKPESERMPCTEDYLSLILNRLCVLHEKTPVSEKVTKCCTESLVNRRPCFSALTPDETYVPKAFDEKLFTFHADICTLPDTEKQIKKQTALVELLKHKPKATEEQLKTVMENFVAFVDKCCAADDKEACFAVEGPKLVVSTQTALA
Concanavalin-A (Canavalia ensiformis), sequence (P02866 whole entry, looked up): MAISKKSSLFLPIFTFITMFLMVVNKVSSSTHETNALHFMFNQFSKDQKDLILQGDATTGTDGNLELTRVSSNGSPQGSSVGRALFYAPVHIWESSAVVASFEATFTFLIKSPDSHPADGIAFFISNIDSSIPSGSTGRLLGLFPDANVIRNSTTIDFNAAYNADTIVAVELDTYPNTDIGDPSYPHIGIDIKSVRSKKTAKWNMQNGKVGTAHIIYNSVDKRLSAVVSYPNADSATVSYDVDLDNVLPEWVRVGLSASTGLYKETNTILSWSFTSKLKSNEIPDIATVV

Row | SMILES | composite z-score (Albumin (Bos taurus)) | composite Z-score [1] | composite z-score [2] | composite z-score [3] | composite z-score [4] | composite z-score [5] | composite z-score [6] | composite z-score (Sam68 (KHDRBS1)) | composite z-score [7] | composite z-score [8] | composite z-score [9] | composite z-score [10] | composite z-score [11] | composite z-score [12] | composite z-score [13] | composite z-score [14] | z-score [15] | composite z-score (Lefty1) | composite z-score [16] | z-score [17]
1 | COCCOC(=O)N1C(=O)[C@@]2(c3cc(C#CCNC(N)=O)ccc31)[C@H](C(=O)N1CCN(c3ncccn3)CC1)[C@H]1C(=O)O[C@H](c3ccccc3)[C@H](c3ccccc3)N1[C@@H]2c1ccccc1OCCO | 0.413 | 0.255 (inactive) | 0.209 | 0.0066 | 0.358 | 1.08 | 0.427 | 1.31 | 0.867 | 1.02 | 1.24 | 1.07 | 0.261 | 0.797 | 1.37 | 0.406 | -1.55 | 0.889 | 0.749 | 1.05 (inactive)
2 | O=C(CS)NCCCCCCNC(=O)[C@H]1C[C@H]2C(=O)N3CCC[C@H]3C(=O)N2[C@H]1c1cccc(OCCO)c1 | 0.0023 | -0.254 (inactive) | 0.0242 | -0.105 | 0.528 | 2.51 | 0.407 | 1.29 | 0.97 | 1.02 | 1.7 | 1.23 | 0.615 | 0.0353 | 1.28 | 1.19 | -0.145 | 0.731 | 0.658 | -0.135 (inactive)
3 | O=C1N(CCS(=O)(=O)c2ccccc2)Cc2ccccc2[C@H]2OC(c3ccc(OCCCO)cc3)=N[C@@]12CCS(=O)(=O)c1ccccc1 | -0.284 | 1.81 (inactive) | -0.0247 | -0.0586 | 0.524 | 2.64 | 0.708 | 1.3 | 0.242 | 1.22 | 2.44 | 1.21 | 0.772 | 0.561 | 1.33 | 1.31 | -1.15 | -0.0425 | 1.09 | -1.7 (inactive)
4 | COC(=O)[C@@]1(Cc2ccccc2N=[N+]=[N-])COC(c2ccc(OCCCO)cc2)=N1 | -0.261 | 1.07 (inactive) | -0.0546 | -0.112 | 0.573 | 1.99 | 0.753 | 0.994 | -0.473 | 1.08 | 1.19 | 1.16 | 0.676 | 0.492 | 1.27 | 0.3 | 0.719 | -0.57 | 0.439 | -1.93 (inactive)
5 | COC(=O)[C@@]1(Cc2ccccc2)[C@H]2c3cc(C(=O)N(C)C)n(Cc4c(-c5ccccc5)noc4C)c3C[C@H]2CN1C(=O)c1ccccc1 | 1.01 | -0.899 (inactive) | 0.187 | 0.379 | 0.437 | 2.63 | -0.157 | 0.486 | 0.28 | 0.564 | 2.29 | 1.22 | 1.21 | 0.968 | 0.212 | -0.533 | 0.582 | -0.579 | 1.17 | 1.49 (inactive)
6 | COCCOC(=O)N1C(=O)[C@@]2(c3ccccc31)[C@H](C(=O)Nc1nc3ccccc3s1)[C@H]1C(=O)O[C@H](c3ccccc3)[C@H](c3ccccc3)N1[C@@H]2c1ccc(OCCO)cc1 | 0.735 | -0.533 (inactive) | 0.127 | -0.169 | 0.287 | 2.33 | 1.39 | 1.29 | 0.594 | 1.16 | 1.8 | 1.17 | 0.462 | 0.962 | 1.33 | 0.826 | -2.32 | 1.33 | 0.992 | -2.11 (inactive)
7 | COC(=O)c1ccc(C(O)C2C=CC3C(=O)N(C)C(=O)C3N2NC(=O)OC(C)(C)C)o1 (stereo not given) | 0.538 | 1.02 (inactive) | 0.178 | 0.135 | 0.436 | 0.489 | 0.734 | 0.94 | -0.0987 | 0.494 | 0.882 | 1.06 | 0.329 | 0.63 | 0.419 | 0.624 | -0.414 | 0.0239 | 0.436 | -0.965 (inactive)
8 | CCCNC(=O)[C@@H]1c2ccccc2C(=O)N(Cc2ccccc2)[C@H]1c1ccc(CO)cc1 | -0.271 | 0.842 (inactive) | 0.0631 | -0.0715 | 0.202 | 1.1 | -0.036 | 0.22 | -0.592 | 1.01 | 1.88 | -0.081 | -0.255 | 0.213 | 0.122 | -0.193 | -0.109 | -0.82 | 0.935 | -0.322 (inactive)
9 | COCCOC(=O)N1C(=O)[C@@]2(c3cc(C#CCNC(N)=O)ccc31)[C@H](c1ccccc1OCCO)N1[C@H](c3ccccc3)[C@H](c3ccccc3)OC(=O)[C@H]1[C@@H]2C(N)=O | -0.117 | -0.479 (inactive) | -0.0345 | -0.148 | 0.475 | -0.726 | 0.177 | 1.22 | 0.616 | 1.18 | 0.208 | 1.15 | 0.189 | 0.963 | 1.25 | 0.917 | -1.24 | 0.782 | 0.305 | -0.868 (inactive)
10 | COCCOC(=O)N1C(=O)[C@@]2(c3cc(C#CCCO)ccc31)[C@H](c1ccccc1OCCO)N1[C@H](c3ccccc3)[C@H](c3ccccc3)OC(=O)[C@H]1[C@@H]2C(=O)N1CCN(c2ncccn2)CC1 | 0.602 | 0.341 (inactive) | 0.413 | 0.123 | 0.539 | 2.02 | 0.505 | 1.12 | 0.52 | 1.15 | 1.64 | 1.21 | 0.714 | 0.807 | 1.32 | 0.819 | -0.835 | 1.38 | 0.789 | -0.198 (inactive)
